High-throughput results deposited in PubChem BioAssay by National Center for Advancing Translational Sciences (NCATS).
HPGD block: qHTS Assay for Inhibitors of HPGD (15-Hydroxyprostaglandin Dehydrogenase); 15-hydroxyprostaglandin dehydrogenase [NAD(+)] (Homo sapiens), P15428; purified HPGD, NADH fluorescence kinetic, PGE2 substrate; Potency, µM, for inactives: at the top dose activity change, negative = inhibition, usual class: inhibitors; hit rate 4.3% among 150,000; active means well fitted inhibition curve with a large enough effect, not every such curve was filed as active; inconclusive means small, poorly fitted or top-dose-only effect, or another doubt; inactive means no such curve, though single readings can be large or run the other way; further: potency means the concentration at half of the fitted maximal effect
Target sequence (P15428 whole entry, looked up): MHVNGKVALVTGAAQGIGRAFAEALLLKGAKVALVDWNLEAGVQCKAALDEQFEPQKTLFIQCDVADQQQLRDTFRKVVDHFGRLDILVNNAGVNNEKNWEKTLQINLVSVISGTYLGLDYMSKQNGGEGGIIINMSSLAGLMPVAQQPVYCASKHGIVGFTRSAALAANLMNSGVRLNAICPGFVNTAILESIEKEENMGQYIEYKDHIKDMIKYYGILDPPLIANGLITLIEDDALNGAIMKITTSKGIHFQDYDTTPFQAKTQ
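20 nM HPGD preincubated 15 min at room temperature with compound in 50 mM Tris-HCl pH 8, 0.01% Tween 20. Started with 1 mM NAD+ and 30 uM prostaglandin E2; NADH fluorescence (360/450 nm) read 5 times over 30-s intervals, last minus first.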
IMPase Li cell: qHTS Assay for Identifying the Cell-Membrane Permeable IMPase Inhibitors: Potentiation with Lithium; CHO-M1 cells, IP1 TR-FRET (IP-One), carbachol + lithium; AID 1457, 2008; hit rate 0.35% among 210,000; Potency, µM (titrated, usually from 59.4 µM), without a hit: top-dose activity, negative = IMPase inhibition, actives largely listed as inhibitors;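 further: IP1 builds up when IMPase is blocked and the TR-FRET signal falls; potency means the concentration at half of the fitted maximal effect; plate controls were basal vehicle for no effect and high inhibitor control for full effect; nearly all actives have a fitted effect of over 50% in size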
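CHO cells stably expressing M1 receptor (2000/well) were cultured 16–30 h, then exposed to compounds with a small lithium addition for 30 min at 37C. IP1 was measured by TR-FRET competition; AC50 from Hill fits.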
IMPase inh: qHTS Assay for Identifying the Cell-Membrane Permeable IMPase Inhibitors | CHO-M1 cells, IP1 accumulation, HTRF TR-FRET ratio | inhibition (IP1 accumulation), % at 46.1 µM | 120,000 tested, under 10 active | AID 901, 2007; active means well fitted curve in the direction sought with a large enough effect in the signal ratio, not every such curve was filed as active; inconclusive means small, poorly fitted or top-dose-only effect, or a change in a side signal; inactive means no such curve, though single readings can be large or run the other way; the % refers to the signal ratio;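 further: cells stimulated with carbachol in lithium chloride buffer; plate controls were DMSO basal wells for no effect and reference inhibitor wells for full effect; higher means more IMPase inhibition seen as more IP1 and lower FRET ratio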
Target sequence (P97697 whole entry, looked up): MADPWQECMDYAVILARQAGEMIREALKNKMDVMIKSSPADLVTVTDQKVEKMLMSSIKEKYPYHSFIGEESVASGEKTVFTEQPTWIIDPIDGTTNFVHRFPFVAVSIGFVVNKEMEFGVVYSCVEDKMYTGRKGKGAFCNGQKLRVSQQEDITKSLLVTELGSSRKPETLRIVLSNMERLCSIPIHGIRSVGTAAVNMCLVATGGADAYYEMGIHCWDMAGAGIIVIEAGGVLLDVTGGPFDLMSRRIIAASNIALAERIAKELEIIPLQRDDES
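In this qHTS, compounds (final up to 46 uM) act on CHO-M1 cells that are then activated through the M1 receptor with carbachol, in pH 7.4 buffer containing 50 mM LiCl, for 30 min. IP1 accumulation is quantified by the IP-One immunoassay.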
NPSR antag: qHTS Assay for Antagonists of the Neuropeptide S Receptor: cAMP Signal Transduction; hit rate 1% among 220,000; Potency, µM (doses to about 38.3 µM), without a hit: at the top dose activity change, negative = inhibition, actives largely listed as inhibitors; Q6W5P4; AID 1461, 2008; CHO-NPSR cells, cAMP TR-FRET, antagonist mode; further: potency means the concentration at half of the fitted maximal effect; nearly all actives have a fitted effect of over 50% in size
ALDH1A1 block: qHTS Assay for Inhibitors of Aldehyde Dehydrogenase 1 (ALDH1A1); AID 1030, 2008; Aldehyde dehydrogenase 1A1 (Homo sapiens), P00352; Potency, µM (titrated, usually from 75.3 µM), for the others: at the top dose activity, negative = inhibition, most hits filed as inhibitors; hit rate 7.3% among 220,000; Purified ALDH1A1, NADH fluorescence, propionaldehyde substrate; active means well fitted inhibition curve with a large enough effect, not every such curve was filed as active; inconclusive means small, poorly fitted or top-dose-only effect, or another doubt; inactive means no such curve, though single readings can be large or run the other way;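 further: potency means the concentration at half of the fitted maximal effect; plate controls were no enzyme wells and a reference inhibitor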
PNC inhibitor: High Content Assay for Compounds that inhibit the Assembly of the Perinucleolar Compartment | activity change (PNC), negative = inhibition, % at 10 µM | PC3M PTB-GFP, PNC prevalence imaging, 16 h; hits give low values | hit rate 3.1% among 140,000;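 active means readout at or below -70, meaning at least 70% loss of cells showing the perinucleolar compartment, a nuclear body marking cancer cells; inconclusive means readout between -30 and a set limit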;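 further: plate controls were DMSO wells for no effect and camptothecin positive control wells for full effect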
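PC3M cells stably expressing PTB-GFP, 750–1000 cells/well, treated 16 h at 37 °C with compound (23 nl of library stock), in duplicate. After paraformaldehyde fixation and Hoechst stain, imaged at 20x; PNC prevalence scored by image analysis.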
An asterisk follows results filed as active; i = inactive; ? = inconclusive; / = not tested or not shown; [ ] = dose if it differs, or a comment. Sampled rows, rich in hits. Any-hit rate of the full collection: about 11%. Unless noted, the call rests on the fitted dose curve; in most records, active means well fitted curve in the direction sought with a large enough effect; inconclusive means small, poorly fitted or top-dose-only effect, or another doubt; inactive means no such curve, though single readings can be large; an effect the other way counts as inactive or inconclusive. Unless noted, on the % scale 0 is the no-effect control and ±100 the full control effect.

SMILES	HPGD block	IMPase Li cell	IMPase inh	NPSR antag	ALDH1A1 block	PNC inhibitor
O=C(N/N=C/c1ccc2c(c1)OCO2)c1cc(-c2ccncc2)nc2ccccc12	28µM*	5%	/	7%	2%	-21
Cc1nc(SCC(=O)O)c(C#N)c(C)c1CC(=O)c1ccccc1	/	-10%	/	1%	-25%	/
NS(=O)(=O)c1ccc(NC(=O)c2cc(-c3cccs3)nc3ccccc23)cc1	?	7%	-10	4%	?	-115*
c1csc(-c2nn3c(Cn4nnc5ccccc54)nnc3s2)c1	?	1%	4	-3%[46.1 µM]	i	15
CC(C)C[C@@H]1NC(=O)[C@H](Cc2ccc(O)cc2)NC(=O)[C@H](CCC(N)=O)NC(=O)c2cc([N+](=O)[O-])cc(I)c2NCC[C@@H](C(N)=O)NC1=O	-5%	-1%	/	16%	4µM*	?
O=C(c1cccnc1)N1N=C2CCCCCC2C1(O)C(F)(F)F (stereo not given)	/	2%	/	9%	?	/
N#C/C(=N\Nc1cccc(C(F)(F)F)c1)C(=O)c1csc(-c2cccnc2)n1	/	/	/	10µM*	/	/
COc1ccc(CCNC(=O)Cn2c(=O)n(-c3cc(F)ccc3F)c(=O)c3sccc32)cc1OC	/	-6%	/	2%	1µM*	/
O=C(CSc1nnc(-c2c[nH]c3ccccc23)o1)N(Cc1ccccc1)c1ccc(F)cc1	-22%	-8%	6	7.9µM*	9%	18
Cc1csc(C(=O)O)c1NC(=O)c1cccc([N+](=O)[O-])c1	/	-1%	/	14%	14µM*	/
Cc1cc(C=O)c(C)n1-c1ccc(N2CCOCC2)c([N+](=O)[O-])c1	/	-2%	/	15%	2.5µM*	/
CC(C)C1O/C(=N/C(=O)Nc2ccc(Cl)c(Cl)c2)NC1=O (stereo not given)	20µM*	23%[38.3 µM]	-1	2%[46.1 µM]	?	-16
CC(=O)CC1(C)OC(N)=C(C#N)C1(C#N)C#N (stereo not given)	-1%	-4%[38.3 µM]	-4	-7%[46.1 µM]	9%	23
O=C(/C=C/c1ccco1)NCc1ccc(F)cc1	/	-3%	/	-4%	18µM*	/
Cc1ccc(C(C)C)c(OCc2ccc(-c3nnco3)cc2)c1	10µM*	37%[38.3 µM]	10	-12%[46.1 µM]	-12%	42
COc1ccc(-n2nc(C(=O)Nc3nc4ccc(OC)cc4s3)c3ccccc3c2=O)c(OC)c1	-6%	-2%	/	6%	20µM*	39
COc1cc2c(cc1O)[C@@H]1Cc3cc(O)c(OC)cc3[C@H](C2)N1C	/	/	/	18%	/	/
COc1cc2[nH]c(=S)nc(NCc3cccs3)c2cc1OC	/	4%	/	-25%	11µM*	/
O=C1CC(=C(c2ccccc2)c2ccccc2)C(=O)N1CCCCN1CCN(c2ccccc2)CC1	-17%	24%[38.3 µM]	13	-16%[46.1 µM]	?	0
COc1ccc(Nc2oc(-c3ccccc3F)nc2C#N)cc1	/	/	/	38%	?	/
CCCN1C=CC(=C2C(=O)c3ccccc3C2=O)C=C1	-16%	31%[38.3 µM]	10	-5%[46.1 µM]	14µM*	-9
Cc1ccsc1/C=N/NC(=O)c1cc(-c2ccncc2)nc2ccccc12	-21%	10%	/	15%	?	-109*
COc1ccc(C2c3ccsc3CCN2C(=O)NC(C)(C)C)cc1 (stereo not given)	/	/	/	35%	-1%	/
COc1ccccc1C(=O)NC(=S)Nc1ccc(N2CCCC2)cc1	-8%	2%	0	26%	-2%	-16
CCn1cc(C(=O)NCc2ccc3c(c2)OCO3)c(=O)c2cc(S(=O)(=O)N(C)C)ccc21	?	5%	/	-16%	?	9
COc1ccc(C2C(C(=O)NCC3CCCO3)CCC(=O)N2c2ccc3c(c2)OCO3)cc1 (stereo not given)	5%	-13%[38.3 µM]	-1	1%[46.1 µM]	14µM*	18
Cc1c(C#N)c2ccccc2n1CC(=O)N1CCc2ccccc2C1	-15%	11%[38.3 µM]	1	-9%[46.1 µM]	3%	-9
